{"source": "PubChem BioAssay (Tox21)", "note": "Results filed as inconclusive are left out. Entries that show only a call come without a potency. Activity calls are given as the source filed them. Calls follow the shape of the dose curve; as a rule, active = well fitted cell-killing curve with a large enough effect in the repeat runs; inconclusive = weak or mixed curves, or effect the other way; inactive = no such curve, though single readings can be large or run the other way. Potency is read from the fitted curve at half-maximal effect."}
{"assay": "qHTS assay for identifying genotoxic compounds that show differential cytotoxicity against isogenic chicken DT40 cell lines with known DNA damage response pathways - Rev3 mutant cell line (AID 743014); also: nearly all actives have a fitted effect of over 55% in size", "conditions": "chicken DT40 Rev3-/- viability, CellTiter-Glo, 40 h; series mostly up to 68.4 µM", "description": "National Center for Advancing Translational Sciences [NCATS]\nNIH Chemical Genomics Center [NCGC]\nU.S. Environmental Protection Agency [EPA]\nNational Institutes of Environmental Health Sciences [NIEHS]\nNational Toxicology Program [NTP]\nU.S. Food and Drug Administration [FDA]\nDNA repair pathways play a critical role in cellular homeostasis by repairing DNA damage induced by endogenous processes and xenobiotics. Isogenic chicken DT40 cell lines deficient in different DNA repair pathways can be used to identify genotoxic compounds and aid in characterizing the nature of the DNA damage induced. Two DNA repair-deficient cell lines with disrupted genes, Rad54/Ku70 or Rev3, were used to screen the Tox21 10K compound library. Possible genotoxicity was based on the presence of a significant increase in cytotoxicity in one or more of the DNA repair-deficient cell lines compared to that observed in the parental DNA repair-proficient cell line. CellTiter Glo viability assay (Promega, Madison, WI) was used to measure cell viability in these cells after compound treatment. This assay includes the data from the Rev3 mutant cell line.\nTox21 Assay Protocol Summary:\n300 DT40 mutant cells in 5 uL/well were dispensed into white, solid-bottom 1536-well plates using a Multidrop Combi (ThermoFisher Scientific, Waltham, MA) dispenser. After the assay plates were incubated at 37 C/5% CO2 for approximately 0.5 hour, 23 nL of compounds dissolved in DMSO, positive controls or DMSO only was transferred into the assay plate by a pintool work station (Kalypsys, San Diego, CA). The assay plates were incubated at 37 C/5% CO2 for 40 hours. After 5 uL per well of CellTiter-Glo reagent was added into each well of the assay plates, the plates were incubated for 30 min at room temperature and the luminescence intensity of the plates was measured using a ViewLux (PerkinElmer, Shelton, CT) plate reader."}
{"smiles": "Cc1ccccc1S", "Potency": "27.5 µM (active)"}
{"smiles": "CN1CCCC(n2nc(Cc3ccc(Cl)cc3)c3ccccc3c2=O)CC1", "note": "(stereo not given)", "Potency": "21.1 µM (active)"}
{"smiles": "CCCCOc1ccc(OCCCN2CCOCC2)cc1", "Potency": "1.01 µM (active)"}
{"smiles": "OCCOCC#CCOCCO", "Potency": "inactive"}
{"smiles": "CCC1CO1", "note": "(stereo not given)", "Potency": "inactive"}
{"smiles": "Cc1cc(C)c(N)cc1C", "Potency": "inactive"}
{"smiles": "C/C=C/C=C/C=O", "Potency": "54.1 µM (active)"}
{"smiles": "CCC(C)COC(=O)CC(C)C", "note": "(stereo not given)", "Potency": "61.1 µM (active)"}
{"smiles": "CCCCCCCCCI", "Potency": "inactive"}
{"smiles": "O=C(O)CCc1nc(-c2ccccc2)c(-c2ccccc2)o1", "Potency": "inactive"}
{"smiles": "O=C1NCCN1CCO", "Potency": "inactive"}
{"smiles": "Cc1c(C)c2c(c(C)c1OC(=O)CCC(=O)OCCO)CC[C@@](C)(CCC[C@H](C)CCC[C@H](C)CCCC(C)C)O2", "Potency": "10.6 µM (active)"}
{"smiles": "O=C(Cn1ccnc1[N+](=O)[O-])NCCO", "Potency": "inactive"}
{"smiles": "C[C@@H]1CN(CCCn2c3ccccc3c3ccccc32)C[C@H](C)N1", "Potency": "7.5 µM (active)"}
{"smiles": "CN(C)CCN1C(=O)c2ccccc2N(C)c2ccccc21", "Potency": "inactive"}
{"smiles": "O=[N+]([O-])c1ccc(Nc2ccc(Nc3ccccc3)c(S(=O)(=O)O)c2)c([N+](=O)[O-])c1", "Potency": "inactive"}
{"smiles": "CCCCCCC(C)(C)C(=O)O", "Potency": "inactive"}
{"smiles": "N#CCc1ccc(Cl)cc1Cl", "Potency": "inactive"}
{"smiles": "C[C@@H]1CC(=O)NN=C1c1ccc(NN=C(C#N)C#N)cc1", "Potency": "18.8 µM (active)"}
{"smiles": "Oc1cc2c(cc1O)[C@H]1c3ccc(O)c(O)c3OC[C@@]1(O)C2", "Potency": "22 µM (active)"}
{"smiles": "CCCCCCCCOc1ccc(C(=O)O)cc1", "Potency": "inactive"}
{"smiles": "CC(=O)Oc1ccc([N+](=O)[O-])cc1CCl", "Potency": "1.72 µM (active)"}
{"smiles": "O=C(/C=C/c1ccc(O)c(O)c1)O[C@@H]1C[C@@](OC(=O)/C=C/c2ccc(O)c(O)c2)(C(=O)O)C[C@@H](O)[C@@H]1O", "Potency": "inactive"}
{"smiles": "CCOC(C)=O", "Potency": "inactive"}
{"smiles": "CCOC(=O)c1ccc(I)cc1", "Potency": "inactive"}
{"smiles": "COc1ccccc1N1CCN(CCCCNC(=O)c2ccc(-c3ccc(C(C)=O)cc3)cc2)CC1", "Potency": "inactive"}
{"smiles": "COc1cc(Nc2c(C#N)cnc3cc(OCCCN4CCN(C)CC4)c(OC)cc23)c(Cl)cc1Cl", "Potency": "2.98 µM (active)"}
{"smiles": "CCC(OCCCOC)OC(C)=O", "note": "(stereo not given)", "Potency": "inactive"}
{"smiles": "CCCCC(CC)CN", "note": "(stereo not given)", "Potency": "62.3 µM (active)"}
{"smiles": "CCCCN1CCCC1C(=O)Nc1c(C)cc(C)cc1C", "note": "(stereo not given)", "Potency": "23.7 µM (active)"}
{"smiles": "Cc1cscn1", "Potency": "inactive"}
{"smiles": "O=c1[nH]ncc2ccccc12", "Potency": "inactive"}
{"smiles": "C=C/C(C)=C/C/C=C(\\C)CCC=C(C)C", "Potency": "61.1 µM (active)"}
{"smiles": "O=C(O)C[C@H](NC(=O)OCc1ccccc1)C(=O)O", "Potency": "inactive"}
{"smiles": "O=c1c(O)c(-c2ccc(O)cc2)oc2cc(O)cc(O)c12", "Potency": "11.6 µM (active)"}
{"smiles": "C=C(C)C(=O)OCCOCCOC(=O)C(=C)C", "Potency": "inactive"}
{"smiles": "CC1=C(Br)C(=O)C(Br)=C/C1=C(/c1ccccc1S(=O)(=O)O)c1cc(Br)c(O)c(Br)c1C", "Potency": "20.8 µM (active)"}
{"smiles": "CN(C)CCC=C1c2ccccc2C=Cc2ccccc21", "Potency": "8.41 µM (active)"}
{"smiles": "Nc1cccc2c1CN(C1CCC(=O)NC1=O)C2=O", "note": "(stereo not given)", "Potency": "inactive"}
{"smiles": "Cc1cc(C)cc(N)c1", "Potency": "inactive"}
